From PubChem BioAssay AID1159580 (chemical genetic matrix, 2015)
The whole screen tested about 5,500 compounds, of which about 2,000 (36%) were called active. Another 18% or so got no clear call; they are omitted. The list shows a part of the results. A number with no mark means an inactive call. Rule as the data show it: active = normalized growth mostly below about 0.91 (no sharp cut-off); inconclusive = no clear call, values can overlap the other calls; inactive = mostly above about 0.92.

Assay: chemical genetic growth profiling, strain panel (AID 1159580);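 also: tested at 20 µM; growth read once vehicle control cultures reached saturation at 30 °C; 1 = growth at the plate median or of vehicle wells; lower values mean less growth of the strain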
Settings: S. cerevisiae deletion strains, growth OD
[1] = locus YAL013W, strain DEP1, hits give low values
[2] = locus YBR229C, strain ROT2, hits give low values
[3] = locus YDL101C, strain DUN1, hits give low values
[4] = locus YDL134C, strain PPH21, hits give low values
[5] = locus YDR150W, strain NUM1, hits give low values
[6] = locus YEL061C, strain CIN8, hits give low values
[7] = locus YGR078C, strain PAC10, hits give low values
[8] = locus YHR030C, strain SLT2, hits give low values
[9] = locus YHR087W, strain rtc3, hits give low values
[10] = locus YJL187C, strain SWE1, hits give low values
[11] = locus YJR043C, strain POL32, hits give low values
[12] = locus YJR075W, strain HOC1, hits give low values
[13] = locus YLR039C, strain RIC1, hits give low values
[14] = locus YLR058C, strain SHM2 (second series), hits give low values
[15] = locus YLR085C, strain ARP6, hits give low values
[16] = locus YLR262C, strain YPT6, hits give low values
[17] = locus YML094W, strain GIM5, hits give low values
[18] = locus YMR219W, strain ESC1, hits give low values
[19] = locus YMR263W, strain SAP30, hits give low values
[20] = locus YNL153C, strain GIM3, hits give low values
[21] = locus YNL298W, strain CLA4 (second series), hits give low values
[22] = locus YNL322C, strain KRE1, hits give low values
[23] = locus YNR030W, strain Alg12, hits give low values
[24] = locus YPL055C, strain LGE1, hits give low values
[25] = locus YPL241C, strain CIN2, hits give low values
[26] = locus YPR135W, strain CTF4, hits give low values

With O=C1CSCC(=O)N1c1ccc(F)c(Cl)c1 the normalized growth [1] was 0.993, the normalized growth [2] was 0.994 and the normalized growth [3] was 1. The normalized growth [4] was 0.99, the normalized growth [5] was 0.935 and the normalized growth [6] was 0.984. For the same compound, the normalized growth [7] was 0.994, the normalized growth (locus YGR229C, strain SMI1, hits give low values) was 0.985 and the normalized growth [8] was 0.996. The normalized growth [9] was 0.981, the normalized growth [10] was 1 and the normalized growth [11] was 0.925. For the same compound, the normalized growth [12] was 0.989, the normalized growth [13] was 1.02 and the normalized growth [14] was 1. For the same compound, the normalized growth [15] was 0.978, the normalized growth [16] was 0.995 and the normalized growth [17] was 0.992. The normalized growth [18] was 1, the normalized growth [19] was 0.994 and the normalized growth [20] was 0.997. The normalized growth [21] was 0.998, the normalized growth [22] was 0.979 and the normalized growth [23] was 0.281 (active). The normalized growth [24] was 0.97, the normalized growth [25] was 0.378 (active) and the normalized growth [26] was 1.

Work on O=C1C2C3C=CC(C3)C2C(=O)N1c1ccc(F)c(F)c1 (stereo unspecified) yielded a normalized growth [1] of 1.01, a normalized growth [2] of 1.03 and a normalized growth (locus YCL061C, strain MRC1, hits give low values) of 0.986. It also gave a normalized growth [3] of 0.993, a normalized growth [4] of 0.999 and a normalized growth [5] of 0.997. It also gave a normalized growth [6] of 1.03, a normalized growth [7] of 0.994 and a normalized growth [8] of 1.01. For the same compound, the normalized growth [9] was 0.995, the normalized growth [10] was 1.01 and the normalized growth [11] was 0.957. For the same compound, the normalized growth [12] was 1.01, the normalized growth (locus YKL190W, strain CNB1, hits give low values) was 0.99 and the normalized growth [13] was 0.995. It also gave a normalized growth [14] of 0.981, a normalized growth [15] of 1.06 and a normalized growth [16] of 0.992. It also gave a normalized growth [17] of 1.01, a normalized growth [18] of 1 and a normalized growth [19] of 1. For the same compound, the normalized growth [20] was 0.983, the normalized growth [21] was 0.982 and the normalized growth [22] was 1.02. It also gave a normalized growth [23] of 1.02, a normalized growth [24] of 1.06 and a normalized growth [25] of 0.994. The normalized growth [26] was 0.975.

CC1=CC(=O)N(c2ccc(F)c(Cl)c2)C1=O showed a normalized growth (locus YAR019C, strain CDC15, hits give low values) of 0.966, a normalized growth (locus YBL105C, strain PKC1, hits give low values) of 0.974 and a normalized growth (locus YBR135W, strain CKS1, hits give low values) of 0.964. It also gave a normalized growth (locus YBR136W, strain MEC1, hits give low values) of 0.971, a normalized growth (locus YBR160W, strain CDC28, hits give low values) of 0.975 and a normalized growth (locus YDL017W, strain CDC7, hits give low values) of 0.966. For the same compound, the normalized growth (locus YDL028C, strain MPS1, hits give low values) was 0.976, the normalized growth [3] was 0.76 (active) and the normalized growth (locus YDL108W, strain KIN28, hits give low values) was 0.979. For the same compound, the normalized growth (locus YDL132W, strain cdc53, hits give low values) was 0.986, the normalized growth (locus YDL214C, strain PRR2, hits give low values) was 0.345 (active) and the normalized growth (locus YDR052C, strain DBF4, hits give low values) was 0.978. The normalized growth (locus YDR054C, strain cdc34, hits give low values) was 0.983, the normalized growth (locus YDR226W, strain ADK1, hits give low values) was 0.97 and the normalized growth (locus YDR477W, strain SNF1, hits give low values) was 0.376 (active). For the same compound, the normalized growth (locus YER123W, strain YCK3, hits give low values) was 0.243 (active), the normalized growth (locus YER133W, strain GLC7, hits give low values) was 0.371 (active) and the normalized growth (locus YFL009W, strain cdc4, hits give low values) was 0.974. The normalized growth (locus YFL029C, strain CAK1, hits give low values) was 0.96, the normalized growth (locus YFR003C, strain YPI1, hits give low values) was 0.975 and the normalized growth (locus YFR019W, strain FAB1, hits give low values) was 0.443 (active). The normalized growth (locus YFR028C, strain CDC14, hits give low values) was 0.967, the normalized growth (locus YGR040W, strain KSS1, hits give low values) was 0.461 (active) and the normalized growth (locus YGR052W, strain FMP48, hits give low values) was 0.387 (active). The normalized growth (locus YGR092W, strain DBF2, hits give low values) was 0.335 (active), the normalized growth [8] was 0.173 (active) and the normalized growth (locus YHR079C, strain IRE1, hits give low values) was 0.195 (active). For the same compound, the normalized growth (locus YHR082C, strain KSP1, hits give low values) was 0.235 (active), the normalized growth (locus YHR205W, strain SCH9, hits give low values) was 0.395 (active) and the normalized growth (locus YIL147C, strain SLN1, hits give low values) was 0.975. The normalized growth (locus YJL095W, strain BCK1, hits give low values) was 0.168 (active), the normalized growth (locus YJL128C, strain PBS2, hits give low values) was 0.953 and the normalized growth (locus YJL157C, strain FAR1, hits give low values) was 0.377 (active). The normalized growth (locus YJR016C, strain ILV3, hits give low values) was 0.987, the normalized growth (locus YJR066W, strain TOR1 (second series), hits give low values) was 0.219 (active) and the normalized growth (locus YJR066W, strain TOR1, hits give low values) was 0.166 (active). For the same compound, the normalized growth (locus YKL048C, strain ELM1, hits give low values) was 0.474 (active), the normalized growth (locus YKL067W, strain YNK1, hits give low values) was 0.347 (active) and the normalized growth (locus YKL101W, strain HSL1, hits give low values) was 0.386 (active). The normalized growth (locus YKL193C, strain SDS22, hits give low values) was 0.974, the normalized growth (locus YKL203C, strain TOR2, hits give low values) was 0.506 (active) and the normalized growth (locus YLR113W, strain HOG1, hits give low values) was 0.335 (active). The normalized growth (locus YLR133W, strain CKI1, hits give low values) was 0.457 (active), the normalized growth (locus YLR403W, strain SFP1, hits give low values) was 0.404 (active) and the normalized growth (locus YML070W, strain DAK1, hits give low values) was 0.274 (active). For the same compound, the normalized growth (locus YMR001C, strain CDC5, hits give low values) was 0.962, the normalized growth (locus YMR205C, strain PFK2 (second series), hits give low values) was 0.407 (active) and the normalized growth (locus YMR277W, strain FCP1, hits give low values) was 0.973. For the same compound, the normalized growth (locus YNL006W, strain LST8, hits give low values) was 0.982, the normalized growth (locus YNL020C, strain ARK1, hits give low values) was 0.477 (active) and the normalized growth (locus YNL161W, strain CBK1, hits give low values) was 0.963. For the same compound, the normalized growth (locus YNL183C, strain NPR1, hits give low values) was 0.156 (active), the normalized growth (locus YNL207W, strain RIO2, hits give low values) was 0.973 and the normalized growth (locus YNL222W, strain SSU72, hits give low values) was 0.973. For the same compound, the normalized growth (locus YNL307C, strain MCK1 (second series), hits give low values) was 0.34 (active), the normalized growth (locus YOL078W, strain AVO1, hits give low values) was 0.966 and the normalized growth (locus YOL136C, strain PFK27, hits give low values) was 0.335 (active). The normalized growth (locus YOR061W, strain CKA2, hits give low values) was 0.549 (active), the normalized growth (locus YOR119C, strain RIO1, hits give low values) was 0.524 (active) and the normalized growth (locus YOR231W, strain MKK1, hits give low values) was 0.225 (active). The normalized growth (locus YOR329C, strain SCD5, hits give low values) was 0.98, the normalized growth (locus YPL031C, strain PHO85, hits give low values) was 0.233 (active) and the normalized growth (locus YPL153C, strain RAD53, hits give low values) was 0.398 (active). The normalized growth (locus YPL204W, strain HRR25, hits give low values) was 0.455 (active), the normalized growth (locus YPL209C, strain IPL1, hits give low values) was 0.964 and the normalized growth (locus YPL256C, strain CLN2, hits give low values) was 0.206 (active). For the same compound, the normalized growth (locus YPR025C, strain CCL1, hits give low values) was 0.97, the normalized growth (locus YPR106W, strain ISR1, hits give low values) was 0.974 and the normalized growth (locus YPR111W, strain DBF20, hits give low values) was 0.976. For the same compound, the normalized growth (strain NNK1, hits give low values) was 0.973 and the normalized growth (strain TSCII, hits give low values) was 0.966.
